Measurements taken from PubChem BioAssay (NCI).
About 83,000 compounds went through this panel and 20% of them were active in at least one assay; those are over-represented in the sample as a whole.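 Treatment: one concentration, 48 hours, 96-well format. Scoring: percent growth, with anything below 10 considered active.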 Unmarked numbers belong to inactive results. Calls of active or inactive are those of the source.

test system: NCI-H460 lung; experiment: NCI-60 one-dose screen, 48 h (100 = growth as untreated, 0 = no growth, -100 = all killed); settings: 10 µM

Compound | growth
Cc1ccc(N)cc1[N+](=O)[O-] | 109%
CC(C)COC(=O)COC(=O)OCCOCCOC(=O)OCC(=O)OCC(C)C | 114%
Nc1ccc(N)c([N+](=O)[O-])c1 | 96%
CC1(c2ccccc2)NC(=O)NC1=O (centres undefined) | 118%
O=[N+]([O-])c1ccc(CO)cc1 | 98.7%
O=c1cc(-c2ccccc2)[nH]c2c1CCCC2 | 7.59% (active)
C=C1CC/C=C(\C)C(=O)C[C@@H]2[C@@H]1CC2(C)C | 107%
Brc1cnc2ccccc2c1 | 109%
C=CCNc1nnc(C)s1 | 115%
COc1ccc(/C(C#N)=C2C=C/C(=N/O)c3ccccc3\2)cc1 | 3.48% (active)
Cc1cc(C)c(CC(=O)O)c(C)c1 | 105%
Cc1ccc(O)c(C(=O)c2ccccc2)c1 | 113%
COc1ccc(C(O)c2ccccc2)cc1 (centres undefined) | 98.7%
CCOC(=O)c1cc(/C=C/c2ccc(Cl)cc2Cl)on1 | 3.82% (active)
CC(=O)c1ccc(C)c(N)c1 | 111%
NC(=S)CN1CCOCC1 | 105%
CNC(=S)NC(C)(C)C | 113%
CC(=O)Nc1c(C)cc(C)cc1C | 105%
O=C(Nc1cc(-c2ccccc2)[nH]n1)c1ccc(Cl)cc1 | 56%
O=C(OCC(O)C1OC(c2ccccc2)OC(COC(=O)c2ccccc2)C1O)c1ccccc1 (centres undefined) | 104%

Compound | growth
O=C(NC1CCCCC1)OCc1c(COC(=O)NC2CCCCC2)c(-c2ccc(Cl)c(Cl)c2)n2c1CCC2 | 3.73% (active)
CC(C)=C(NC(=O)c1ccccc1)C(=O)O | 111%
Nc1ccc(N=Nc2ccc(S(=O)(=O)O)cc2)c2ccccc12 | 94.8%
CCCCOC(OCCCC)c1ccccc1 | 109%
CN(C)c1ccc(C(c2ccc(O)cc2)c2ccc(N(C)C)cc2)cc1 | 98.6%
CN(C)c1ccc(CNC(C(=O)c2ccccc2)c2ccccc2)cc1 (centres undefined) | 110%
CC(=O)OCC1CCCO1 (centres undefined) | 91.5%
Cc1cc(C(O)(c2ccc(Nc3ccccc3)cc2)c2ccc(Nc3ccc(S(=O)(=O)O)cc3)cc2)ccc1N (centres undefined) | -39.3% (active)
CN(C)Cc1cc(C(C)(C)CC(C)(C)C)ccc1O | 100%
Oc1ccc(Cc2ccccc2)c2cccnc12 | 0.164% (active)
C=CC[N+](C)(C)C | 104%
COc1ccccc1C1OC2=Nc3cc(C)c(C)cc3NC2C1=O (centres undefined) | 14.1%
CC(C(=O)O)(C1CCCCC1)C1(O)CCCCC1 (centres undefined) | 105%
O=C1C[C@H](c2ccccc2)[C@H](c2ccccc2)C1 | 112%
CN1C(=O)CN2CCc3ccccc3C2c2cc(Cl)ccc21 (centres undefined) | 97.5%
C1CNC(C2=NCCN2)=N1 | 101%
O=c1[nH]c(O)c(/C=C2/C=Nc3ccccc32)[nH]1 | 99.3%
COc1cccc(Sc2ccc([N+](=O)[O-])c3no[n+]([O-])c23)c1 | 95.7%
NC(=O)c1ccc(N=C(N)N=C(N)N)cc1 | 104%
